hcGAS lum = inhibitors of human cGAS. Q8N884. recombinant h-cGAS, ATP depletion, Kinase-Glo luminescence. inhibition, % at 12.5 µM. actives 0.081% (n = 290,000);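 note: 0% = vehicle reaction and 100% = reaction without DNA for no activity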
Target sequence (Q8N884 whole entry, looked up): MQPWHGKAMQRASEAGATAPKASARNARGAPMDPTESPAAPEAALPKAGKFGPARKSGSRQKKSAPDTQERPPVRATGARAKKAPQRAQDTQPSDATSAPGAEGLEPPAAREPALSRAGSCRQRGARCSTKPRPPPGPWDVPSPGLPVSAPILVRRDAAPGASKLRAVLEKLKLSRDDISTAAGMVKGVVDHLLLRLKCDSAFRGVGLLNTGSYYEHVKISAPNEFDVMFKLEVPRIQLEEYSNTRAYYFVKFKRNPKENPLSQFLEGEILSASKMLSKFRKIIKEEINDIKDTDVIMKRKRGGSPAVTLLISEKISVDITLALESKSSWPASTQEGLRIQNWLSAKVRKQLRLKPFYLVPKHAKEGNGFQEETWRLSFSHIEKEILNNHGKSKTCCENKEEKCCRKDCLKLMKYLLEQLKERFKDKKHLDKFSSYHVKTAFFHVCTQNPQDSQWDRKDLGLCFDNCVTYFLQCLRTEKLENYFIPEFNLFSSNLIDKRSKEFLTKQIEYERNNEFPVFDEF
mcGAS inh = blocks mouse cGAS activity; recombinant cGAS, Kinase-Glo ATP depletion luminescence; inhibition, % at 12.5 µM; actives 0.15% (n = 160,000); AID 1259399;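 note: 0% = negative control wells and 100% = reference inhibitor with no enzyme activity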
NPYLR7 ag = mosquito NPYLR7 agonism. HEK293T NPYLR7/Galpha15, GCaMP6s calcium fluorescence. activation, % at 10 µM. actives 0.15% (n = 270,000); in the data active = activation above about 40%;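 note: 0% = vehicle and 100% = reference agonist at the receptor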
Active calls of the source: *; nt = not tested or not shown; ! = not confirmed by another sample. Sampled rows, rich in hits. Any-hit rate of the full collection: about 0.24%. Cut-off read from the data, not from the text of the source, unless noted: active = inhibition above about 40%; inactive = the rest.

SMILES	hcGAS lum	mcGAS inh	NPYLR7 ag
CC(Cn1ccnc1)NC(=O)NCC(C)(C)c1ccccc1F (configuration not stated)	43*	nt	0
Nc1ccc(Oc2cc(N)cc(Oc3ccccc3)c2)cc1	-3	-3	74*
O=C(c1ccc(F)cc1)N(CCN1CCOCC1)Cc1nccn1Cc1ccc(F)c(F)c1	3	1	8
CCOc1ccc(CN2CCCC(C(=O)c3ccc(Cl)cc3C)C2)cc1CO (configuration not stated)	-9	-10	19
CC(C)C1CN(CCn2ccnc2)CCCN1Cc1ccc(F)cc1 (configuration not stated)	-7	nt	8
O=C1NC(=S)N(c2ccccc2)C(=O)/C1=C\c1c2ccccc2cc2ccccc12	7	6	-2
O=C1Nc2ccccc2C1C=NN1CCOCC1 (configuration not stated)	-3	-7	51*
CNC(=O)Cc1nc(CS(=O)(=O)C2CCCc3ccccc32)cs1 (configuration not stated)	-8	nt	6
O=C(Cc1ccc2c(c1)CCC2)NCC1CCN(c2ccccc2)C1 (configuration not stated)	1	0	49*
O=c1ccc(-c2ccco2)nn1CCCNS(=O)(=O)c1cccs1	-1	nt	-5
O=C(Nn1c(O)c(C=C2C=Nc3ccccc32)sc1=S)c1ccccc1[N+](=O)[O-]	-5	-5	12
COc1ccc(CCNC(=O)C(C2CCCC2)N2CCN(C(=O)c3ccc(Cl)cc3Cl)CC2)cc1 (configuration not stated)	-2	1	1
CC(=O)[C@]1(O)Cc2c(O)c3c(c(O)c2[C@@H](O[C@H]2C[C@H](N)[C@H](O)[C@H](C)O2)C1)C(=O)c1ccccc1C3=O	69*	96*	100*
CCOC(=O)c1nc2ccccc2nc1N1CCN(C(=O)c2ccco2)CC1	0	nt	14
O=[N+]([O-])c1cccc(C(Nc2nc3c(s2)CCCC3)c2ccc3cccnc3c2O)c1 (configuration not stated)	42*	2	-2
CCCCc1nc(N2CCN(S(=O)(=O)c3cccc(C(F)(F)F)c3)CC2)c2c3c(sc2n1)CC(C)CC3 (configuration not stated)	-1	-3	12
CN1C(=CC=C2C(=O)Oc3ccccc3C2=O)C(C)(C)c2ccccc21	-7	nt	49*
Cc1c(N2CCCC2)ccc2c1NC(=O)CC2c1cc(C#CCO)cs1 (configuration not stated)	-1	nt	5
O=C1NC(=S)SC1=Cc1ccc(Cl)cc1	11	55*	-9
O=C(O)CN1C(=O)/C(=C/c2c(F)cccc2Cl)SC1=S	-3	-1	-4
O=c1cc(-c2ccccc2)n2c(=S)[nH]nc2[nH]1	64*	nt	-3
Cc1cc(O)c(CN2CCN(C)CC2)c2c1C(=O)/C(=C/c1cc3ccccc3o1)O2	-8	-9	8
Cc1ccc(N=c2c([N+](=O)[O-])nn(-c3ccc(Cl)cc3)n2O)cc1Br	-8	nt	-2
COc1ccccc1-c1cc(C(=O)N2CCc3ccccc3C2)nc2cc(C(C)(C)C)nn12	6	84*	-2
O=[N+]([O-])c1ccc(Nc2ccc(F)cc2)c([N+](=O)[O-])c1	-11	-5	2
SMILES	hcGAS lum	mcGAS inh	NPYLR7 ag
CC(C)(C)c1nnc(N/N=C\c2ccc(OCc3ccccc3)cc2)[nH]c1=O	-9	nt	2
CCn1ccc(C(=O)N(Cc2ccccn2)c2nc3c(C)c(Cl)ccc3s2)n1	2	nt	-1
COc1ccc(CCN2COc3ccc4c(c3C2)O/C(=C\c2ccncc2)C4=O)cc1	0	12	39
Nc1nc2nc(Br)[nH]c2c(=O)[nH]1	52*	12	-3
NCCNc1ccc2c3c(cccc13)C(=O)N(c1ccc(Cl)cc1)C2=O	4	nt	104*
CCOC(=O)C(C#N)=CNc1cnccn1	-1	-4	11
CN1C(=CC(=O)C(F)(F)F)Sc2ccccc21	-10	-6	3
COC(=O)Cc1ccc(C(=O)CCl)s1	-4	56*	13
CSC(C)C(=O)Nc1ccc(I)cc1 (configuration not stated)	-4	-5	8
Cc1cc(C(=O)NCCc2ccccc2)n2nc(C(C)(C)C)cc2n1	-6	-5	18
CCN1C(=O)/C(=C\C=C2/Sc3ccccc3N2CC)N(c2ccccc2)C1=S	-5	-4	-2
C#CCOCC(O)CN(Cc1ccc2c(c1)OCO2)Cc1cc(C)ccc1C (configuration not stated)	0	-4	23
O=C1c2cccc3c(Nc4ccccc4)ccc(c23)C(=O)N1c1ccccc1	-5	-5	53*
OCC1OC(Oc2ccccc2Cl)C(O)C(O)C1O (configuration not stated)	-4	-4	0
CN1C(=O)C(=Cc2ccc(O)cc2)SC1=S	4	nt	18
Cc1ccc(CSc2nc3c(c(=O)[nH]c(=O)n3C)n2Cc2cccc(C)c2)cc1	-1	-6	1
CC1CC2(C)Oc3ccccc3C3OCC1(CO)C(C)C32 (configuration not stated)	0	-6	43*
CCCCc1nnc(NC(=O)N(Cc2ccccc2C(F)(F)F)C2CC2)s1	-2	nt	2

Compound activity deposited in PubChem by Fisher Drug Discovery Resource Center.
